Data: paper PMC5540273 (PLoS ONE, 2017)

System: T1, DRAK1
T1 construct: gene STK17A
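Also: kd values determined as follow-up on hits from a single-replicate KINOMEscan panel screen.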

| SMILES | Kd |
| --- | --- |
| CC(C)(C)c1ccc(-n2cnc3c(N)ncnc32)cc1 [SKF-97263] | 450 nM |
| C[C@H]1CC[C@@H](C(=O)Nc2ccccc2)CN1c1cc(-c2ccc3c(N)n[nH]c3c2)nc(N)n1 [GSK2283293] | 11 nM |
| Nc1nc(-c2ccc3c(N)n[nH]c3c2)cc(N2CCCCC2)n1 [GSK2228768] | 110 nM |
| CC(C)(C)OC(=O)NC1CCCN(c2cc(-c3ccc4c(N)n[nH]c4c3)nc(N)n2)C1 (centres unmarked) [GSK2286096] | 130 nM |
| Fc1cccc(COc2ccc(Nc3ncnc4nn5ccccc5c34)cc2Cl)c1 [GW689066] | > 10000 nM |

System: DYRK1B

| SMILES | Kd |
| --- | --- |
| Nc1n[nH]c2nnc(-c3ccccc3)cc12 [SB-517389] | 7000 nM |
| COc1ccc(Nc2nccc(N3CCC(NC(=O)c4cccc(NC(C)=O)c4)C3)n2)cc1 (centres unmarked) [GSK1379732] | > 10000 nM |
| Cc1cc(N2CCC(NS(=O)(=O)c3ccc(F)cc3)CC2)nc(Nc2cccc(C#N)c2)n1.O=C(O)C(F)(F)F [GSK1653537] | 2800 nM |
| CC(C)(C)OC(=O)NC1CCCN(c2cc(-c3ccc4c(N)n[nH]c4c3)nc(N)n2)C1 (centres unmarked) [GSK2286096] | > 10000 nM |

System: EGFR

| SMILES | Kd |
| --- | --- |
| O=C(CCO)NCCn1ccc2ncnc(Nc3ccc(Oc4cccc(C(F)(F)F)c4)c(Cl)c3)c21 | 2.3 nM |
| Oc1ccc2ncnc(Nc3ccc(OCc4ccccc4)cc3)c2c1 [GI262866] | 9.3 nM |
| Fc1cccc(COc2ccc(Nc3ncnc4sc(-c5ccc[nH]5)cc34)cc2Cl)c1 [GW707818] | 2.6 nM |
| CS(=O)(=O)CCNCc1ccc(-c2ccc3ncnc(Nc4ccc(OCc5ccccc5)c(Cl)c4)c3c2)o1.Cl [GW574783] | 0.82 nM |
| NC(=O)c1sc(-n2cnc3ccccc32)cc1OCc1ccccc1F [GSK1024306] | 1300 nM |
| Cl.O=S(=O)(c1cccc(F)c1)c1ccc(Nc2ncnc3cc(Br)sc23)cc1Cl [GSK306886] | 61 nM |
| Clc1cc(Nc2ncnc3cc[nH]c23)ccc1OCc1ccccn1 | 8.4 nM |
| CS(=O)(=O)CCNCc1nc(-c2ccc3ncnc(Nc4ccc(OCc5cccc(F)c5)c(Cl)c4)c3c2)cs1.Cl [GW583340] | 0.69 nM |
| COc1cc2c(Nc3cccc(NC(=O)c4ccccc4)c3)ncnc2cc1OCCCN1CCOCC1 [GSK223810] | 1400 nM |
| Cl.Fc1ccccc1COc1ccc(Nc2ncnc3ccc(-c4nnc(C(F)(F)F)o4)cc23)cc1Cl [GW424170] | 43 nM |
| Cl.c1ccc(Cn2ncc3cc(Nc4ncnc5ccccc45)ccc32)cc1 [GW273749] | 7.6 nM |
| N#Cc1ccc(Oc2ccc(Nc3ncnc4cc[nH]c34)cc2Cl)cc1 | 97 nM |
| COc1cc2ncnc(Nc3ccc(OCc4ccccc4Br)c(Cl)c3)c2cc1OC.Cl [GI261590] | 2.4 nM |
| Cl.c1ccc(Cn2ccc3cc(Nc4ncnc5ccccc45)ccc32)cc1 [GW275568] | 5 nM |
| OCCOCCn1ccc2ncnc(Nc3ccc(Oc4cccc(Cl)c4)c(Cl)c3)c21 | 8.5 nM |
| Fc1cccc(COc2ccc(Nc3ncnc4cc[nH]c34)cc2Cl)c1 | 1.3 nM |
| Cn1ccc2ncnc(Nc3ccc(Oc4cccc(Cl)c4)c(Cl)c3)c21 | 4.3 nM |

System: EPHA3

| SMILES | Kd |
| --- | --- |
| CCn1c(-c2ccncc2)nc2cnccc21 [SB-735216] | > 10000 nM |
| O=c1cc(N2CCOCC2)nc2n(Cc3cccc(Cl)c3)ccn12 [GSK2296823] | > 10000 nM |
| Cl.Cn1ccc(-c2cccc(Nc3ccnc4cc(-c5nccs5)ccc34)c2)n1 [GW525701] | > 10000 nM |
